Laboratory results reported in PubChem BioAssay (NCI).
The panel holds about 83,000 compounds, 20% with a hit somewhere; the sample as a whole holds those more often.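 A percent growth of 40 corresponds to 60% growth inhibition; 0 means no net growth; -100 means all cells died. Active threshold: below 10.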 Activity calls are given as the source filed them.

Experiments:
Test in all cases: NCI-60 one-dose screen, 48 h (100 = growth as untreated, 0 = no growth, -100 = all killed)
Settings in all cases: 10 µM unless noted
HCT-15 colon = tested on: HCT-15 colon
HT29 colon = tested on: HT29 colon
SNB-19 CNS = tested on: SNB-19 CNS
U251 CNS = tested on: U251 CNS
PC-3 prostate = tested on: PC-3 prostate
SK-MEL-5 melanoma = tested on: SK-MEL-5 melanoma
UACC-62 melanoma = tested on: UACC-62 melanoma
LOX IMVI melanoma = tested on: LOX IMVI melanoma
SK-MEL-28 melanoma = tested on: SK-MEL-28 melanoma

Measured: growth

Cc1c(C(N)=O)sc2c1c(=O)n(Cc1ccccc1)c1nnc(Nc3ccccc3)n21
inactive: HCT-15 colon 96.1% | HT29 colon 94.3% | SNB-19 CNS 101% | U251 CNS 97.2% | PC-3 prostate 96.9% | SK-MEL-5 melanoma 105% | UACC-62 melanoma 92.5% | LOX IMVI melanoma 93.5% | SK-MEL-28 melanoma 109%

O=C(Nc1ccncc1)C(=O)c1cn(S(=O)(=O)c2ccc(Cl)cc2)c2ccccc12
inactive: HCT-15 colon 26.6% | SNB-19 CNS 44.7% | U251 CNS 31.3% | PC-3 prostate 41.7% | SK-MEL-5 melanoma 17.1% | UACC-62 melanoma 30.7% | LOX IMVI melanoma 42.8% | SK-MEL-28 melanoma 46.4%
active: HT29 colon 2.91%

Cc1ccc(C(=O)C2=Cc3cc4ccccc4n3Cc3cnnn32)cc1
inactive: HCT-15 colon 107% | HT29 colon 106% | SNB-19 CNS 93% | U251 CNS 100% | PC-3 prostate 87.7% | SK-MEL-5 melanoma 93.5% | UACC-62 melanoma 85.1% | LOX IMVI melanoma 110% | SK-MEL-28 melanoma 102%

CC12CCC3C4(C)COC(c5ccco5)OC4CCC3(C)C1CC(C1=CCOC1=O)O2 (stereo unspecified)
inactive: HCT-15 colon 97.7% | HT29 colon 105% | SNB-19 CNS 97.3% | U251 CNS 110% | PC-3 prostate 90.5% | SK-MEL-5 melanoma 101% | UACC-62 melanoma 87.8% | LOX IMVI melanoma 106% | SK-MEL-28 melanoma 106%

N/C(=N\C(N)=N\c1nc2ccccc2s1)c1cccc(Br)c1
inactive: HCT-15 colon 44.2% | HT29 colon 104% | SNB-19 CNS 90.9% | U251 CNS 38.3% | PC-3 prostate 63.2% | SK-MEL-5 melanoma 94.6% | UACC-62 melanoma 84.7% | LOX IMVI melanoma 33.2% | SK-MEL-28 melanoma 94.5%

COc1cc(/C=C/C(=O)N2CCN(C(=O)/C=C/c3cc(OC)c(OC)c(OC)c3)CC2)cc(OC)c1OC
inactive: HCT-15 colon 113% | HT29 colon 109% | SNB-19 CNS 105% | U251 CNS 103% | PC-3 prostate 102% | SK-MEL-5 melanoma 104% | UACC-62 melanoma 89.1% | LOX IMVI melanoma 101% | SK-MEL-28 melanoma 105%

Cc1ccc2nc(-c3cc4c([nH]c5ccccc54)c(-c4ccc(F)c(F)c4)n3)[nH]c2c1
inactive: HCT-15 colon 32.7% | HT29 colon 18.7% | SNB-19 CNS 112% | U251 CNS 64% | PC-3 prostate 72.6% | SK-MEL-5 melanoma 61.1% | UACC-62 melanoma 90.4% | LOX IMVI melanoma 11.7% | SK-MEL-28 melanoma 101%

COc1cc(-c2nn(-c3cccc(NC(=O)Nc4cc(C(F)(F)F)cc(C(F)(F)F)c4)c3)cc2-c2ccncc2)ccc1Cl
active: HCT-15 colon 2.59% | HT29 colon -41.2% | SNB-19 CNS 6.55% | U251 CNS -81.7% | PC-3 prostate -55.2% | SK-MEL-5 melanoma -96.1% | UACC-62 melanoma -55.9% | LOX IMVI melanoma -91.3% | SK-MEL-28 melanoma -28.9%

CN(CCCCCl)P(=O)(OCc1ccc([N+](=O)[O-])o1)C(F)(F)C[C@H](NC(=O)CNC(=O)c1ccc(N=[N+]=[N-])cc1)C(=O)NCCc1ccc(O)cc1 (stereo partly specified)
inactive: HCT-15 colon 103% | HT29 colon 86.3% | SNB-19 CNS 94.1% | U251 CNS 69.1% | PC-3 prostate 101% | SK-MEL-5 melanoma 91.3% | UACC-62 melanoma 59.7% | LOX IMVI melanoma 79.3% | SK-MEL-28 melanoma 63.9%

Cn1cnc2c(N3CCN(C(=O)OCc4ccc5c(Cl)cc(Cl)c(O)c5n4)CC3)nc(Cl)nc21
inactive: HCT-15 colon 30.5% | HT29 colon 113% | SNB-19 CNS 60.3% | U251 CNS 38.6% | PC-3 prostate 54.8% | SK-MEL-5 melanoma 41.6% | UACC-62 melanoma 53.7% | LOX IMVI melanoma 44.5% | SK-MEL-28 melanoma 68.5%

COc1ccc(OC)c(C2OC(c3ccc4ccccc4c3O)=NN2C(C)=O)c1 (stereo unspecified)
inactive: HCT-15 colon 62% | HT29 colon 61.1% | SNB-19 CNS 81.1% | U251 CNS 83.3% | PC-3 prostate 59.3% | SK-MEL-5 melanoma 58.4% | UACC-62 melanoma 69.1% | LOX IMVI melanoma 63.9% | SK-MEL-28 melanoma 78.6%

O=C(NCCCNc1nccc(-n2ccc3cccnc32)n1)c1c(F)cccc1F
inactive: HCT-15 colon 99.9% | HT29 colon 104% | SNB-19 CNS 95.7% | U251 CNS 102% | PC-3 prostate 96.8% | SK-MEL-5 melanoma 99.2% | UACC-62 melanoma 97.6% | LOX IMVI melanoma 102% | SK-MEL-28 melanoma 111%

CCCCCCCCCCCCCCCCCCNC(=O)[C@H]1CSC(c2cccs2)N1 (stereo partly specified)
active: HT29 colon -35% | U251 CNS -83.8% | SK-MEL-5 melanoma -66.2% | UACC-62 melanoma -92.1% | SK-MEL-28 melanoma -89.7%
inactive: HCT-15 colon 42.5% | SNB-19 CNS 27.8% | PC-3 prostate 38.5% | LOX IMVI melanoma 14.2%

COc1cc(-c2nn(-c3cccc(NC(=O)Nc4ccc(Cl)c(C(F)(F)F)c4)c3)cc2-c2ccncc2)ccc1Cl
active: HCT-15 colon 9.91% | HT29 colon -0.5% | U251 CNS -20.9% | PC-3 prostate -19% | SK-MEL-5 melanoma -65.3% | UACC-62 melanoma -43.8% | LOX IMVI melanoma 1.06% | SK-MEL-28 melanoma 8.8%
inactive: SNB-19 CNS 26.4%

CC(C)(C)n1cc(-c2ccnc(NCCCNS(=O)(=O)c3ccccc3)c2)c(-c2cccc(O)c2)n1
active: HCT-15 colon -4.07% | HT29 colon 8.45% | LOX IMVI melanoma -43.3%
inactive: SNB-19 CNS 76% | U251 CNS 48.5% | PC-3 prostate 30.3% | SK-MEL-5 melanoma 16.1% | UACC-62 melanoma 59.8% | SK-MEL-28 melanoma 44.1%

COc1ccc(-c2nc(/C=N/Nc3cc(C)nc4ccc(Cl)cc34)c(C)o2)cc1
active: HCT-15 colon -91.5% | HT29 colon -96.1% | SNB-19 CNS -90.4% | U251 CNS -95.9% | PC-3 prostate -73.1% | LOX IMVI melanoma -97% | SK-MEL-28 melanoma -41.3%
inactive: SK-MEL-5 melanoma 57% | UACC-62 melanoma 14.5%

O=S(=O)(c1ccc(OCCO)cc1)c1ccc(OCCO)cc1
inactive: HCT-15 colon 99% | HT29 colon 97.6% | SNB-19 CNS 108% | U251 CNS 93.2% | PC-3 prostate 85% | SK-MEL-5 melanoma 89.7% | UACC-62 melanoma 101% | LOX IMVI melanoma 105% | SK-MEL-28 melanoma 79%

COc1cc(/C=N\NC(=O)CN2CCN(c3cc4c(cc3F)c(=O)c(C(=O)N/N=C/c3cc(OC)c(OC)c(OC)c3)cn4C3CC3)CC2)cc(OC)c1OC
active: HT29 colon 4.47% | U251 CNS 2.13% | PC-3 prostate -19.8% | SK-MEL-5 melanoma -15.4% | UACC-62 melanoma -34.7% | LOX IMVI melanoma -67.1% | SK-MEL-28 melanoma -11.6%
inactive: HCT-15 colon 101% | SNB-19 CNS 19.1%

Cc1ccc(/C=C2\CN(C(=O)CCN3CCC(=NO)CC3)C/C(=C\c3ccc(C)cc3)C2=O)cc1
active: HCT-15 colon -27.9% | HT29 colon -42.8% | SNB-19 CNS 7.61% | U251 CNS -49.6% | SK-MEL-5 melanoma -23.6% | UACC-62 melanoma -50.8% | LOX IMVI melanoma -89.7% | SK-MEL-28 melanoma -17.5%
inactive: PC-3 prostate 11.7%

CCC(=O)Oc1ccc(/C(=C(/C)Cc2cccc(OC)c2)c2ccc(OCCN(C)C)cc2)cc1
inactive: HCT-15 colon 48.2% | HT29 colon 43.7% | SNB-19 CNS 92.6% | U251 CNS 71.3% | PC-3 prostate 85.5% | SK-MEL-5 melanoma 92.9% | UACC-62 melanoma 103% | LOX IMVI melanoma 73.4% | SK-MEL-28 melanoma 110%

COc1cccc(-c2cc3c(O)cc(C#N)cc3[nH]2)c1
inactive: HCT-15 colon 80.9% | HT29 colon 94.6% | SNB-19 CNS 93.1% | U251 CNS 85.3% | PC-3 prostate 81.8% | SK-MEL-5 melanoma 82.1% | UACC-62 melanoma 70.9% | LOX IMVI melanoma 92.4% | SK-MEL-28 melanoma 97.8%

COc1ccc(Nc2nn3c(-c4ccccc4)cc(-c4ccccc4)nc3c2C(N)=O)c(OC)c1
inactive: HCT-15 colon 70.5% | HT29 colon 41.9% | SNB-19 CNS 58.2% | U251 CNS 18.6% | PC-3 prostate 44.6% | SK-MEL-5 melanoma 55.9% | UACC-62 melanoma 40.7% | LOX IMVI melanoma 54.6% | SK-MEL-28 melanoma 71%

CC(C)(C)NCCC(O)c1cc2c(Cl)cc(Cl)cc2c2cc(C(F)(F)F)ccc12 (stereo unspecified)
active: HCT-15 colon -70.5% | HT29 colon -80.3% | SNB-19 CNS -70.9% | U251 CNS -94.2% | PC-3 prostate -92.3% | SK-MEL-5 melanoma -63.2% | UACC-62 melanoma -77.3% | LOX IMVI melanoma -70.7% | SK-MEL-28 melanoma -91.6%

CCOC(=O)CN1/C(=N/c2sc3c(c2C(=O)OCC)CCN(C(=O)OCC)C3)SC(=O)/C1=C\C(=O)OC
inactive: HCT-15 colon 58.6% | HT29 colon 61.2% | SNB-19 CNS 91.5% | U251 CNS 85.3% | PC-3 prostate 71.6% | SK-MEL-5 melanoma 99.7% | UACC-62 melanoma 92.8% | LOX IMVI melanoma 81.3% | SK-MEL-28 melanoma 109%

O=C1CS/C(=N\Nc2cc(=O)[nH]c3ccccc23)N1c1ccccc1
inactive: HCT-15 colon 94.5% | HT29 colon 98.6% | SNB-19 CNS 90.7% | U251 CNS 95% | PC-3 prostate 80.9% | SK-MEL-5 melanoma 96.2% | UACC-62 melanoma 85.5% | LOX IMVI melanoma 88.2% | SK-MEL-28 melanoma 111%

Cc1cc(N/N=C/c2nc(-c3ccccc3)oc2C)c2cc(Cl)ccc2n1
active: HCT-15 colon -83.3% | HT29 colon -78.1% | SNB-19 CNS -31.2% | U251 CNS -76.9% | PC-3 prostate -61.1% | LOX IMVI melanoma -76.8% | SK-MEL-28 melanoma -96.4%
inactive: SK-MEL-5 melanoma 20.4% | UACC-62 melanoma 86.3%

c1coc(CNc2ccnc(Nc3ccc(OCCN4CCCCC4)cc3)n2)c1
inactive: HCT-15 colon 89.6% | HT29 colon 57.6% | SNB-19 CNS 97.3% | U251 CNS 85.8% | PC-3 prostate 82.9% | SK-MEL-5 melanoma 80.3% | UACC-62 melanoma 93.6% | LOX IMVI melanoma 82.6% | SK-MEL-28 melanoma 107%

COc1ccc(-c2nc(N3CCCC3=O)sc2Br)cc1OC
inactive: HCT-15 colon 89.8% | HT29 colon 82.7% | SNB-19 CNS 93.8% | U251 CNS 96.7% | PC-3 prostate 101% | SK-MEL-5 melanoma 89.8% | UACC-62 melanoma 90% | LOX IMVI melanoma 100% | SK-MEL-28 melanoma 102%

COc1cc(NC(N)=NCCC(C)(C)Oc2ccc(C(F)(F)F)cc2)ncc1C#N
active: HCT-15 colon -70.7% | HT29 colon -79.4% | U251 CNS -98.2% | SK-MEL-5 melanoma -95.8% | UACC-62 melanoma -51.8% | LOX IMVI melanoma -97.2% | SK-MEL-28 melanoma -79.2%
inactive: SNB-19 CNS 27.8% | PC-3 prostate 13.4%
